Pf Dd2 growth: blocks in vitro growth of P. falciparum Dd2; P. falciparum Dd2 growth, SYBR Green, 72 h; Potency, µM (doses to about 28.9 µM), inactives show at the top dose activity, negative = inhibition, actives largely listed as inhibitors; 4.3% of 120,000 active; AID 1347417; active means well fitted inhibition curve with a large enough effect;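 further: plate controls were DMSO vehicle for no effect and reference drug for full effect; nearly all actives have a fitted effect of over 65% in size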
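Infected erythrocytes (Dd2, 0.3% parasitemia, 2.5% hematocrit final) are added to compound in RPMI-1640/Albumax II medium, grown 72 h at 37C in low oxygen, then lysed with saponin/Triton-X containing SYBR Green and read by fluorescence.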
Numbers without * were called inactive; i = inactive; [ ] = another dose, or the depositor's remark. Shown is part of a subset that was picked to be rich in hits. Potency means the concentration at half of the fitted maximal effect.

SMILES	Pf Dd2 growth
O=C1NC2(CCN(Cc3cncs3)C2)OCc2ccccc21 (stereo not drawn)	-22.0%[44.1 µM]
CCOc1ccc(C(=O)N2CCn3nc(Cc4ccccc4)cc3C2)cc1	-15.7%
COc1ccccc1/C=C/CN1CCn2nc(CO)cc2C1	-28.9%
O=C(c1nc(-c2ccc(F)cc2)c2ccccn12)N1CCOCC1	13.3%[44.1 µM]
CCOC(=O)c1cc(-c2ccccc2)n(CC(=O)NCc2ccccc2)c1C	12.2%
O=C(NCc1noc(-c2cccs2)n1)[C@H]1CNC[C@H](C(=O)N2CCCC2)C1	10.8%
CN(C)C(=O)[C@@H]1CN(Cc2cccnc2)C[C@H]1CO	15.2%
Fc1ccc2nc([C@H]3CCN(Cc4cccs4)C3)[nH]c2c1	11.2µM*
CN1CC(=O)N(C2CCCNC2)Cc2c(NC3CCC3)ncnc21 (stereo not drawn)	5.5%
CCOc1ccc(NC(=O)N2CCc3cc(OC)c(OC)cc3C2CNC(=O)CC(C)C)cc1 (stereo not drawn)	i
O=C(c1ccc2c(c1)N(Cc1ccccc1)C(=O)c1ccccc1S2(=O)=O)N1CCN(Cc2ccccc2)CC1	8.91µM*
COc1ccccc1-c1nnc2n1C(C(=O)NC(C)C)CC2 (stereo not drawn)	-8.7%
CC1CCN(C(=O)c2c(NC(=O)c3ccccc3Cl)sc3c2CCC(C(C)(C)C)C3)CC1 (stereo not drawn)	11.2µM*
COCCNC(=O)[C@H]1C[C@H](Oc2cccnc2)CN1S(=O)(=O)c1ccc(F)cc1	4.1%
CC(C)NC(=O)N1C[C@@H](F)[C@@H](OCc2nc3ccccc3o2)C1	-14.2%[44.1 µM]
COC(=O)[C@@H](C)NC(=O)[C@H]1CN(C(=O)c2cccnc2)CCN1C(=O)NC(C)C	-11.7%[44.1 µM]
Cc1ccc(CN2CCc3oc(C)c(C(=O)N4CCC(C(N)=O)CC4)c3C2)cc1	-19.9%
CC1CCCCN1C(=O)CSc1nc(-c2ccccc2)no1 (stereo not drawn)	10µM*
COc1ccccc1NC(=O)N1CCCC2(CCC(=O)N(CC3CC3)C2)C1 (stereo not drawn)	-17.3%
Cc1cccc2nc(-c3ccc(N(C)C)cc3)c(Nc3ccc4c(c3)OCO4)n12	7.94µM*
COc1ccc(OCC(=O)N2CCC(Cc3nc(-c4ccc(OC)cc4)no3)CC2)cc1	11.2µM*
COc1cccc(C(=O)N2CCC3(CC2)NC(=O)N(c2ccccc2)N3)c1	i
COc1cc2ncc(C(=O)c3ccc(C)cc3)c(N3CCCCC3)c2cc1OC	-12.1%
COC(=O)CNC(=O)c1nc(-c2cccc(C(F)(F)F)c2)c2cnccn12	15.7%
COc1ncccc1-c1cc(-c2c(C)noc2C)c2cncn2c1	10µM*
SMILES	Pf Dd2 growth
O=[N+]([O-])c1cccc(-c2noc([C@@H]3Cc4nc[nH]c4CN3CC3CCCCC3)n2)c1	14.1µM*
c1ccc(Nc2ncc(-c3ccccc3)c3c2OCC3)cc1	22.4µM*
O=C(C[C@@H]1CCNC[C@@H]1Cc1cc(CN2CCOCC2)on1)N1CCN(c2ccccc2)CC1	5.6%
CCOc1ccc(C(=O)N2CCC(n3cc(-c4nc(CC)no4)nn3)C2)cc1 (stereo not drawn)	i
Cc1cc2ncc(C(=O)N3CCC(Cc4ccccc4)CC3)cn2n1	-1.9%[44.1 µM]
CSc1cccc(NC(=O)c2ccc3c(c2)c(C)c(C)n3Cc2ccc(F)cc2)c1	10µM*
OCC1CN(Cc2cc(F)cc(Br)c2)CC12CCNCC2 (stereo not drawn)	-5.7%
CN(C)C(=O)N1Cc2ccccc2OC2(CCN(C(=O)Cc3csc(N)n3)CC2)C1	-27.2%
Cc1cc(-c2ccccc2)nc(CN2CC[C@@](O)(C3CCC3)[C@H](C)C2)n1	10µM*
CCN1c2cc(C(=O)NCc3cccc(F)c3)ccc2C(=O)N2CCCCC21 (stereo not drawn)	i
Cc1ccccc1CN1CCc2nc(C(=O)Nc3ccccc3)oc2CC1	-14.8%[44.1 µM]
O=C([C@@H]1C[C@H](F)CN1C(=O)c1cccs1)N1CCCCC1	5.0%
CN(C)Cc1nnc(C2CC(NC(=O)Cc3c[nH]c(=O)n(C)c3=O)C2)n1C (stereo not drawn)	0.8%
CC(=O)N1CCN(C(=O)C[C@@H]2CCNC[C@@H]2Cc2cc(-c3ccccc3)on2)CC1	i
CCCn1cc(S(=O)(=O)c2ccc(OC)cc2)c(=O)c2cc(F)c(N3CCCCCC3)cc21	11.2µM*
c1ccc(Cn2cnc3cccnc32)cc1	5.5%[44.1 µM]
Cc1ccc(C2(O)CCN(C(=O)CCn3cnc4ccccc43)CC2)nc1	-9.7%
CCOCC(=O)N1CCCC(c2nc(-c3cccnc3)no2)CCNC(=O)CC1 (stereo not drawn)	2.0%
Cc1cc(NC(=O)CSc2nc3c([nH]c4ccccc43)c(=O)n2-c2ccccc2F)no1	10µM*
Cc1ccc(-c2c(C(=O)N(C)Cc3ccccc3)oc(=O)c3ccccc23)cc1	-12.5%
Cc1cc(N2CCN(C(=O)C(c3ccc(F)cc3)N(C)C)CC2)cc(C)n1 (stereo not drawn)	-12.2%
CCCCN1C(=O)CC[C@H]2CN(C(=O)Cc3cnccn3)CC[C@H]21	-7.6%
CN(CC(O)COc1cccc(CNCCc2ccc(F)cc2)c1)C1CCCCC1 (stereo not drawn)	3.98µM*
Cc1ccc(Cn2cc(-c3ccncc3)cc2C(=O)NCC2CC2)cc1	11.2µM*
COc1ccccc1C(=O)Nc1sc(Nc2ccccc2)nc1C(N)=O	39.7%
SMILES	Pf Dd2 growth
O=C(O)c1ccccc1-n1nc(-c2ccncc2)nc1CN1CCCCC1=O	-11.7%
COC[C@@H]1CN(S(=O)(=O)c2cccc(F)c2)C[C@H]1c1nc(C)no1	-6.4%
Cn1nccc1C(=O)N1CCCN(CCc2ccccc2)c2ccccc21	i
Cc1ccc(-c2nn3c(=O)cc(CN4CCN(C(=O)COc5ccc(C)c(C)c5)CC4)nc3s2)cc1	-5.7%
Fc1ccc(N2CCN(Cc3nnc(-c4ccccc4Cl)o3)CC2)cc1	2.4%
CC[C@H]1CN(C(=O)Nc2cccc(C(F)(F)F)c2)CC[C@H]1CC(=O)N1CCOCC1	7.6%[44.1 µM]
O=C(Cc1ccccc1)Nc1ccc([C@@H](O)[C@H]2COCC(=O)N2Cc2ccccn2)cc1	-24.9%[44.1 µM]
CC(C)N1CCN(C(=O)CC2Sc3ncccc3N(C)C2=O)CC1 (stereo not drawn)	i
CS(=O)(=O)CC(=O)Nc1ccccc1C(=O)NCc1ccccn1	-9.7%
CC1(c2cccnc2)N(Cc2ccccc2)C(=O)OC12CCN(C(=O)C1CCC1)CC2 (stereo not drawn)	-17.4%[44.1 µM]
O=C(NCCc1ccc(Cl)cc1)c1ccc2c(c1)N(Cc1ccccc1)CCS2	1.1%
COc1ccccc1-c1nc(C(=O)NC2CC2)n2ccccc12	i
COc1ccc(-c2nc(CN3CCC(C(=O)NCCc4ccccc4)CC3)c(C)o2)cc1OC	i
Cc1nc2c(c(=O)n1C)CN(C(=O)[C@H]1CNC[C@H](C(=O)N3CCCC3)C1)C2	-21.8%
Cc1ccc(N2C[C@]34C=C[C@H](O3)C(C(=O)N(C)CCc3cn[nH]c3)C4C2=O)cc1C (stereo partly drawn)	3.1%
